Experimental data as given in PubChem BioAssay AID1159580 (chemical genetic matrix, 2015).
Screen size: about 5,500 compounds; about 2,000 (36%) were called active. Roughly 18% stayed inconclusive and do not appear here. The list shows a part of the results. Values without a mark were called inactive. Cut-off read from the data, not from the text of the source: active = normalized growth mostly below about 0.91 (no sharp cut-off); inconclusive = no clear call, values can overlap the other calls; inactive = mostly above about 0.92.

Assay: chemical genetic growth profiling, strain panel (AID 1159580);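 note: tested at 20 µM; growth read once vehicle control cultures reached saturation at 30 °C; 1 = growth at the plate median or of vehicle wells; lower values mean less growth of the strain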
Conditions: growth OD

COc1ccc2c(c1O)OCC1c3cc4c(cc3OC21)OCO4 (stereo unspecified)
normalized growth (S. cerevisiae deletion strains, locus YAL013W, strain DEP1, hits give low values): 0.991
normalized growth (S. cerevisiae deletion strains, locus YBR021W, strain FUR4, hits give low values): 0.964
normalized growth (S. cerevisiae deletion strains, locus YBR229C, strain ROT2, hits give low values): 0.96
normalized growth (S. cerevisiae deletion strains, locus YCL029C, strain bik1, hits give low values): 1
normalized growth (S. cerevisiae deletion strains, locus YDL035C, strain GPR1, hits give low values): 0.935
normalized growth (S. cerevisiae deletion strains, locus YDL074C, strain BRE1, hits give low values): 0.882
normalized growth (S. cerevisiae deletion strains, locus YDL101C, strain DUN1, hits give low values): 0.953
normalized growth (S. cerevisiae deletion strains, locus YDL134C, strain PPH21, hits give low values): 0.986
normalized growth (S. cerevisiae deletion strains, locus YDL185W, strain tfp1, hits give low values): 0.957
normalized growth (S. cerevisiae deletion strains, locus YDL192W, strain arf1, hits give low values): 0.986
normalized growth (S. cerevisiae deletion strains, locus YDR101C, strain arx1, hits give low values): 0.986
normalized growth (S. cerevisiae deletion strains, locus YDR150W, strain NUM1, hits give low values): 0.983
normalized growth (S. cerevisiae deletion strains, locus YDR162C, strain NBP2, hits give low values): 0.88
normalized growth (S. cerevisiae deletion strains, locus YDR318W, strain mcm21, hits give low values): 0.979
normalized growth (S. cerevisiae deletion strains, locus YDR388W, hits give low values): 1
normalized growth (S. cerevisiae deletion strains, locus YDR502C, strain sam2, hits give low values): 0.952
normalized growth (S. cerevisiae deletion strains, locus YEL061C, strain CIN8, hits give low values): 0.987
normalized growth (S. cerevisiae deletion strains, locus YER110C, hits give low values): 0.994
normalized growth (S. cerevisiae deletion strains, locus YER155C, strain BEM2, hits give low values): 1
normalized growth (S. cerevisiae deletion strains, locus YER167W, strain BCK2, hits give low values): 1
normalized growth (S. cerevisiae deletion strains, locus YGL078C, strain dbp3, hits give low values): 0.983
normalized growth (S. cerevisiae deletion strains, locus YGL086W, strain mad1, hits give low values): 0.996
normalized growth (S. cerevisiae deletion strains, locus YGL248W, strain PDE1, hits give low values): 0.974
normalized growth (S. cerevisiae deletion strains, locus YGR078C, strain PAC10, hits give low values): 0.909
normalized growth (S. cerevisiae deletion strains, locus YGR135W, strain pre9, hits give low values): 0.958
normalized growth (S. cerevisiae deletion strains, locus YGR229C, strain SMI1, hits give low values): 0.909
normalized growth (S. cerevisiae deletion strains, locus YGR252W, strain gcn5, hits give low values): 0.857
normalized growth (S. cerevisiae deletion strains, locus YHR030C, strain SLT2, hits give low values): 1
normalized growth (S. cerevisiae deletion strains, locus YHR079C, strain IRE1 (second series), hits give low values): 0.982
normalized growth (S. cerevisiae deletion strains, locus YHR094C, strain hxt1, hits give low values): 1
normalized growth (S. cerevisiae deletion strains, locus YHR129C, strain ARP1, hits give low values): 0.988
normalized growth (S. cerevisiae deletion strains, locus YHR200W, strain rpn10, hits give low values): 0.998
normalized growth (S. cerevisiae deletion strains, locus YIL066C, strain RNR3, hits give low values): 0.974
normalized growth (S. cerevisiae deletion strains, locus YIL073C, strain SPO22, hits give low values): 1.01
normalized growth (S. cerevisiae deletion strains, locus YIL125W, strain kgd1, hits give low values): 0.99
normalized growth (S. cerevisiae deletion strains, locus YIR030C, strain dcg1, hits give low values): 0.986
normalized growth (S. cerevisiae deletion strains, locus YJL095W, strain BCK1, hits give low values): 0.924
normalized growth (S. cerevisiae deletion strains, locus YJL134W, strain LCB3, hits give low values): 0.998
normalized growth (S. cerevisiae deletion strains, locus YJL168C, strain set2, hits give low values): 0.987
normalized growth (S. cerevisiae deletion strains, locus YJL187C, strain SWE1 (second series), hits give low values): 0.939
normalized growth (S. cerevisiae deletion strains, locus YJR043C, strain POL32, hits give low values): 0.987
normalized growth (S. cerevisiae deletion strains, locus YJR075W, strain HOC1, hits give low values): 0.939
normalized growth (S. cerevisiae deletion strains, locus YKL009W, strain mrt4, hits give low values): 0.92
normalized growth (S. cerevisiae deletion strains, locus YKL068W, hits give low values): 0.998
normalized growth (S. cerevisiae deletion strains, locus YKL085W, strain MDH1 (second series), hits give low values): 1.01
normalized growth (S. cerevisiae deletion strains, locus YKL085W, strain MDH1, hits give low values): 1.01
normalized growth (S. cerevisiae deletion strains, locus YKL190W, strain CNB1, hits give low values): 0.979
normalized growth (S. cerevisiae deletion strains, locus YKR001C, strain vps1, hits give low values): 0.963
normalized growth (S. cerevisiae deletion strains, locus YLR039C, strain RIC1, hits give low values): 0.846
normalized growth (S. cerevisiae deletion strains, locus YLR058C, strain SHM2, hits give low values): 0.971
normalized growth (S. cerevisiae deletion strains, locus YLR102C, strain apc9, hits give low values): 0.983
normalized growth (S. cerevisiae deletion strains, locus YLR262C, strain YPT6, hits give low values): 0.851
normalized growth (S. cerevisiae deletion strains, locus YLR268W, strain sec22, hits give low values): 0.938
normalized growth (S. cerevisiae deletion strains, locus YLR330W, strain CHS5, hits give low values): 0.991
normalized growth (S. cerevisiae deletion strains, locus YLR342W, strain FKS1 (second series), hits give low values): 0.946
normalized growth (S. cerevisiae deletion strains, locus YLR371W, strain rom2, hits give low values): 1
normalized growth (S. cerevisiae deletion strains, locus YLR418C, strain cdc73, hits give low values): 0.903
normalized growth (S. cerevisiae deletion strains, locus YML016C, strain PPZ1, hits give low values): 0.992
normalized growth (S. cerevisiae deletion strains, locus YML032C, strain rad52, hits give low values): 0.987
normalized growth (S. cerevisiae deletion strains, locus YML124C, strain tub3, hits give low values): 1.01
normalized growth (S. cerevisiae deletion strains, locus YMR078C, strain ctf18, hits give low values): 0.988
normalized growth (S. cerevisiae deletion strains, locus YMR223W, strain ubp8, hits give low values): 0.976
normalized growth (S. cerevisiae deletion strains, locus YMR263W, strain SAP30, hits give low values): 0.929
normalized growth (S. cerevisiae deletion strains, locus YMR307W, strain GAS1, hits give low values): 1.04
normalized growth (S. cerevisiae deletion strains, locus YNL067W, strain RPL9B, hits give low values): 0.929
normalized growth (S. cerevisiae deletion strains, locus YNL128W, strain TEP1, hits give low values): 0.929
normalized growth (S. cerevisiae deletion strains, locus YNL153C, strain GIM3, hits give low values): 0.936
normalized growth (S. cerevisiae deletion strains, locus YNL233W, strain BNI4, hits give low values): 0.971
normalized growth (S. cerevisiae deletion strains, locus YNL250W, strain rad50, hits give low values): 0.994
normalized growth (S. cerevisiae deletion strains, locus YNL271C, strain bni1, hits give low values): 0.98
normalized growth (S. cerevisiae deletion strains, locus YNL298W, strain CLA4, hits give low values): 0.958
normalized growth (S. cerevisiae deletion strains, locus YNL307C, strain MCK1, hits give low values): 0.904 (active)
normalized growth (S. cerevisiae deletion strains, locus YNL322C, strain KRE1, hits give low values): 0.981
normalized growth (S. cerevisiae deletion strains, locus YNR052C, strain pop2, hits give low values): 0.987
normalized growth (S. cerevisiae deletion strains, locus YOL006C, strain TOP1, hits give low values): 0.783
normalized growth (S. cerevisiae deletion strains, locus YOL012C, strain htz1): 1.07
normalized growth (S. cerevisiae deletion strains, locus YOL147C, strain pex11, hits give low values): 1
normalized growth (S. cerevisiae deletion strains, locus YOR061W, strain CKA2, hits give low values): 0.969
normalized growth (S. cerevisiae deletion strains, locus YOR069W, strain VPS5, hits give low values): 1
normalized growth (S. cerevisiae deletion strains, locus YOR136W, strain idh2, hits give low values): 0.999
normalized growth (S. cerevisiae deletion strains, locus YOR144C, strain elg1, hits give low values): 0.994
normalized growth (S. cerevisiae deletion strains, locus YOR184W, strain ser1, hits give low values): 0.907
normalized growth (S. cerevisiae deletion strains, locus YOR316C, strain cot1, hits give low values): 0.988
normalized growth (S. cerevisiae deletion strains, locus YPL055C, strain LGE1, hits give low values): 0.883
normalized growth (S. cerevisiae deletion strains, locus YPL241C, strain CIN2, hits give low values): 0.99
normalized growth (S. cerevisiae deletion strains, locus YPR119W, strain clb2, hits give low values): 0.999
normalized growth (S. cerevisiae deletion strains, locus YPR141C, strain kar3, hits give low values): 0.997
normalized growth (S. cerevisiae deletion strains, locus YPR163C, strain tif3, hits give low values): 0.964
normalized growth (S. cerevisiae deletion strains, locus YPR167C, strain met16, hits give low values): 0.984
normalized growth (S. cerevisiae deletion strains, strain wtn01, hits give low values): 0.946
normalized growth (S. cerevisiae strains, strain wild type, hits give low values): 0.994
